From publication PMC6925144, “A prospective compound screening contest identified broader inhibitors for Sirtuin 1” (Scientific Reports, 2019)
Whole data set: some 3,200 compounds, median “TSA(with NAD+) / Primary screening (TSA) / delta Tm (K)” near -0.04, cut for the highest 2% near 0.37. This is one part of a sample in which the highest values are shown more often than they occur.

Molecular target: NAD-dependent deacetylase Sirtuin 1 (human, UniProt Q96EB6)
Assay: primary screen, delta tm
Design: single well (n = 1, as 'the same TSA')
Details: 10 µM
Description: A total of 3,192 compounds extracted from the proposed lists were first screened by thermal shift assay (TSA), which determined a melting temperature shift (ΔTm) of Sirtuin 1 upon the addition of a test compound at a concentration of 10 µM (n = 1) with primary hit criteria of ΔTm > 0.45 K or ΔTm < −1.5 K. Primary hits (48 compounds) were retested in the same assay at three concentrations (5, 10, 20 µM, n = 4) for hit confirmation and for dose-dependency check. Secondary hits (41 compounds) were checked their selectivity for Sirtuin 1 based on counterscreening on unrelated protein targets (bovine carbonic anhydrase (CA) and recombinant SH2 domain of hABL1 kinase (ABL1)) at three different concentrations (5, 10, 20 µM, n = 4), which yielded 38 hit compounds, hereafter referred to as TSA hits. The TSA screening above was conducted in the absence of NAD+. As noted, the structure of Sirtuin 1 is different in the presence of NAD+ and substrate. The chemical profile of TSA hits found from the different conditions could be different. […] As a result, 39 TSA hits were found.

NAD-dependent deacetylase Sirtuin 1, sequence (Q96EB6 2-747 limits assumed): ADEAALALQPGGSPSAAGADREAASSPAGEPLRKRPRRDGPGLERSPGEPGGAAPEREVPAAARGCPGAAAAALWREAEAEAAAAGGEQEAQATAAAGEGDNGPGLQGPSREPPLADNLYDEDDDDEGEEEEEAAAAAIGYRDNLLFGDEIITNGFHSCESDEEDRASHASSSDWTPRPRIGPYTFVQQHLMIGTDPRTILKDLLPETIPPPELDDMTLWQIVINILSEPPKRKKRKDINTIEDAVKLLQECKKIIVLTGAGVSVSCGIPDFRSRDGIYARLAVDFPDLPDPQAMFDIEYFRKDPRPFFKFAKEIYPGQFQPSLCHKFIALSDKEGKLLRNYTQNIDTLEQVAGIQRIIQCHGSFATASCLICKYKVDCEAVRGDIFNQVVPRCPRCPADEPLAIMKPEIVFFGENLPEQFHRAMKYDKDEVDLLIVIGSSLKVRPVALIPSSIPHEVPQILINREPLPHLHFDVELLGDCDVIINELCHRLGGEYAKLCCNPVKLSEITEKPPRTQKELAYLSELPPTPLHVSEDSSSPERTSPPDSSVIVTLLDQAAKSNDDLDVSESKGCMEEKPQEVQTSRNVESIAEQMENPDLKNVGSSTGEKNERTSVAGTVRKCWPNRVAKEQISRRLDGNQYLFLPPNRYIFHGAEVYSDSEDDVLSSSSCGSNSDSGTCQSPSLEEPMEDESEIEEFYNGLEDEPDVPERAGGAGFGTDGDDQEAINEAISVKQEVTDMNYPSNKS

SMILES | TSA(with NAD+) / Primary screening (TSA) / delta Tm (K)
CCCCCCCCNC(=O)/C(C#N)=C/c1c[nH]c2ccccc12 | 0.43
Cc1c(CCC#N)c(Cl)n2c(nc3ccccc32)c1C#N | -0.03
Cn1c(=O)c2ccccc2n2c(COC(=O)Cn3nc(-c4ccc(F)cc4)oc3=O)nnc12 | -0.03
Cc1cc(NN)n2nc(C(F)(F)F)c(-c3ccc(Cl)cc3)c2n1 | 0.37
O=C1NC(=S)NC(=O)C1=Cc1cc2ccccc2[nH]c1=O | -0.09
CC(=O)N1N=C(c2ccc(O)cc2)CC1c1ccccc1 (stereo not shown) | 0.36
Cc1ccc(-c2nnc(SCC(=O)NC(=O)NC(C)C)n2N)cc1 | -0.04
COCC(C)N (stereo not shown) | -0.04
O=C1NC(=S)NC(=O)C1=Cc1cn(-c2ccccc2)nc1-c1cc2ccccc2oc1=O | -0.05
COc1ccccc1C1C(C(=O)/C=C/c2ccco2)=C(O)C(=O)N1CCCN1CCOCC1 (stereo not shown) | -0.18
COCCCn1ccc(Nc2nc(C)nc3[nH]ccc23)n1 | -0.03
CC(OC(=O)c1cc2c(s1)CCCC2)C(=O)Nc1ccc(C(N)=O)cc1 (stereo not shown) | 0.01
CCCOc1ccc(C2C(C(=O)c3ccc(F)cc3)=C(O)C(=O)N2CCCN2CCOCC2)cc1 (stereo not shown) | 0.06
CC(=O)N1N=C(c2ccccc2)CC1c1ccc(Br)cc1 (stereo not shown) | -0.08
O=C(Nc1cccc(C(F)(F)F)c1)c1cccc(NC(=O)c2cc3c(cc2[N+](=O)[O-])OCCO3)c1 | 0.38
O=C(Cc1c[nH]c2ccccc12)N1CCc2[nH]c3ccccc3c2C1 | 0.37
COc1cccc(C(C)NCc2ccc3[nH]c(=O)[nH]c3c2)c1 (stereo not shown) | -0.08
Cc1cc(N(C)C)n2nc(C(F)(F)F)c(-c3ccccc3)c2n1 | -0.05
CCC(=O)c1ccc(OCC(=O)NNC(=O)c2cc(C)oc2C)cc1 | -0.03
O=C1NC(=O)C(=Cc2cn(-c3ccccc3)nc2-c2cc3ccccc3o2)C(=O)N1 | -0.11
Cc1cc(F)ccc1N1CCCC(Nc2ccc3nnnn3n2)C1 (stereo not shown) | 0.68
Cc1ccc(C(=O)OCc2ccc(C(=O)Nc3ccccc3)cc2)cc1 | -0.18

SMILES | TSA(with NAD+) / Primary screening (TSA) / delta Tm (K)
CC(=O)Nc1ccc(NC(=O)c2cccc(C(N)=O)c2)cc1C | -0.12
Cc1noc(C(C)N2CCN(Cc3cccc(C(N)=O)c3)CC2)n1 (stereo not shown) | -0.03
O=C(CN1CCCCCCC1=O)NCCc1nc2ccccc2[nH]1 | -0.22
CN(c1ccccc1)S(=O)(=O)c1cccc(NC(=O)CCc2c[nH]c3ccccc23)c1 | 0.32
Cc1ccc(C(=O)Nc2nc3ccc(NS(=O)(=O)c4ccc5c(c4)CCC(=O)N5)cc3s2)s1 | 0.46
CCn1cc(C2CCN(C(=O)Cc3cnc4ccccc4c3)CC2)cn1 | 0.68
NC(=O)C1CCN(c2nc(-c3cccnc3)nc3sc4c(c23)CCCC4)CC1 | 0.48
O=C(COC(=O)c1cccc(S(=O)(=O)NCc2ccccc2)c1)NC12CC3CC(CC(C3)C1)C2 | -0.25
O=C(Nc1cccc(S(=O)(=O)N2CCOCC2)c1)c1cn(-c2ccccc2)nc1-c1ccccc1 | 0.12
O=C(O)CCCc1ccc2c(c1)-c1ccccc1C2 | 0.06
O=C(Nc1cccc(S(=O)(=O)N2CCOCC2)c1)c1ccccc1Cc1ccccc1 | -0.09
O=c1[nH]cnc2c(Cl)cc(Cl)cc12 | -0.16
O=c1c2ccccc2ncn1CC(O)c1ccccc1Cl (stereo not shown) | 0.38
CCSC1CCC(NC(=O)Cc2cnc3ccccc3c2)C1 (stereo not shown) | -0.11
CN(c1ccccc1)S(=O)(=O)c1cccc(C(=O)NCCc2c[nH]c3ccccc23)c1 | 0.17
COc1ccc(NC(=O)CC23CC4CC(C2)CC(CC(=O)Nc2ccc(OC)cc2)(C4)C3)cc1 | -0.11
COC(=O)c1ccc2[nH]c3c(c2c1)CN(S(C)(=O)=O)CC3 | 0.16
O=C(CN1CCN(Cc2cscn2)CC1)NC(c1ccccc1)C1CC1 (stereo not shown) | 0.03
COc1ccnc(C(=O)NCC(C)(C)N2CCC(N(C)C)CC2)c1 | -0.14
Nc1nc(COC(=O)c2cccc(NC(=O)c3cccs3)c2)nc(Nc2ccccc2)n1 | 0.42
Cc1nc(-c2ccc(CCNC(=O)c3ccc(NC(N)=O)cc3)s2)cs1 | 0.08
